Here are results for eight compounds from PubChem BioAssay (NCI).

Compounds without any hit were thinned out: in the full panel of roughly 83,000, 20% have a hit.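 Treatment: one concentration, 48 hours, 96-well format. Scoring: percent growth, with anything below 10 considered active.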 Values without a mark were called inactive. Active and inactive are the calls of the source.

Assay in all cases: NCI-60 one-dose screen, 48 h (100 = growth as untreated, 0 = no growth, -100 = all killed)
The subject of one assay is SK-MEL-2 melanoma. To be noted: 10 µM.
In a further assay the test system is EKVX NSCLC. To be noted: 10 µM.
A further assay deals with SN12C renal. To be noted: 10 µM.
A further assay concerns UO-31 renal. The note with it: 10 µM.
In the next assay the test system is TK-10 renal.
A further assay has as its system ACHN renal. The note with it: 10 µM.
In another assay the test system is CAKI-1 renal. The note with it: 10 µM.
In a further assay the test system is A498 renal. The note with it: 10 µM.
The test system of the next assay is CCRF-CEM leukemia. To be noted: 10 µM.
For a further assay, the system named is MOLT-4 leukemia. To be noted: 10 µM.
The next assay has as its system SR leukemia. The note with it: 10 µM.
Another assay concerns RPMI-8226 leukemia. The note with it: 10 µM.
The subject of the next assay is OVCAR-8 ovarian. The note with it: 10 µM.
Another assay has as its system OVCAR-5 ovarian. To be noted: 10 µM.
The next assay deals with OVCAR-4 ovarian. To be noted: 10 µM.
In a further assay the test system is SK-OV-3 ovarian. The note with it: 10 µM.
The next assay has as its system IGROV1 ovarian. To be noted: 10 µM.
A further assay has as its system OVCAR-3 ovarian. To be noted: 10 µM.
For the next assay, the system named is HS 578T breast. The note with it: 10 µM.
In the next assay the test system is NCI/ADR-RES ovarian. The note with it: 10 µM.

As to `Cc1cc(=O)[nH]c(NN=C2CCCC2)n1`, the growth in the assay on SK-MEL-2 melanoma is 107%; in the assay with EKVX NSCLC, 107%; in the assay on SN12C renal it was 104%; with UO-31 renal it was 91.2%; with TK-10 renal (10 µM unless noted), 122%; in the assay with ACHN renal, 108%. Moreover, the growth with CAKI-1 renal was 100%; with A498 renal it was 129%; in the assay on CCRF-CEM leukemia, 102%; in the assay on MOLT-4 leukemia, 101%; in the assay with SR leukemia, 103%; with RPMI-8226 leukemia it was 107%. The growth is 112% in the assay on OVCAR-8 ovarian; 99.4% with OVCAR-5 ovarian; 114% with OVCAR-4 ovarian; 103% in the assay on SK-OV-3 ovarian; 107% with IGROV1 ovarian; 110% in the assay on OVCAR-3 ovarian. In addition, the growth in the assay with HS 578T breast and in the assay with NCI/ADR-RES ovarian was 121% in each case.

`O=[N+]([O-])c1ccc(N=Nc2ccccc2)cc1`: the growth in the assay with SK-MEL-2 melanoma is 94.3%; with EKVX NSCLC, 106%; in the assay on SN12C renal, 94.3%; in the assay with UO-31 renal, 65.7%; with TK-10 renal (10 µM unless noted), 92.2%; in the assay on ACHN renal, 96.2%. Further, the growth was 92.8% in the assay with CAKI-1 renal; 89.8% in the assay with A498 renal; 38.7% with CCRF-CEM leukemia; 79.1% in the assay on MOLT-4 leukemia; 97.9% with SR leukemia; 98% in the assay on RPMI-8226 leukemia. Further, the growth was 104% with OVCAR-8 ovarian; 97.7% in the assay with OVCAR-5 ovarian; 107% with OVCAR-4 ovarian; 113% in the assay with SK-OV-3 ovarian; 89.8% with IGROV1 ovarian; 107% in the assay on OVCAR-3 ovarian. Also, the growth in the assay with HS 578T breast was 119%; in the assay with NCI/ADR-RES ovarian, 94.8%.

As for `S=c1nn[nH]c2ccccc12`, the growth in the assay on SK-MEL-2 melanoma is 102%; in the assay on EKVX NSCLC, 117%; with SN12C renal it was 93.4%; with UO-31 renal it was 67.1%; with TK-10 renal (10 µM unless noted) it was 109%; with ACHN renal, 93.2%. For the same compound, the growth with CAKI-1 renal was 98.3%; in the assay on A498 renal, 109%; in the assay on CCRF-CEM leukemia, 111%; in the assay with MOLT-4 leukemia, 108%; in the assay with SR leukemia, 92.2%; with RPMI-8226 leukemia, 117%. Also, the growth was 103% in the assay on OVCAR-8 ovarian; 105% in the assay on OVCAR-5 ovarian; 114% in the assay with OVCAR-4 ovarian; 99.8% with SK-OV-3 ovarian; 97.7% with IGROV1 ovarian; 111% with OVCAR-3 ovarian. Further, the growth in the assay with HS 578T breast is 109%; in the assay with NCI/ADR-RES ovarian, 105%.

For `O=C(Nc1cc(-c2ccccc2)[nH]n1)c1ccc(Cl)cc1`, the growth in the assay on SK-MEL-2 melanoma is 78%; with EKVX NSCLC it was 101%; in the assay on SN12C renal, 84.1%; in the assay with UO-31 renal, 59.1%; in the assay with TK-10 renal (10 µM unless noted) it was 66.6%; in the assay with ACHN renal, 60.8%. In addition, the growth in the assay on CAKI-1 renal was 76.3%; with A498 renal, 78.6%; with CCRF-CEM leukemia it was 62%; with MOLT-4 leukemia, 85.2%; in the assay with SR leukemia, 47.7%; in the assay on RPMI-8226 leukemia it was 36.6%. Also, the growth in the assay with OVCAR-8 ovarian was 84.3%; in the assay on OVCAR-5 ovarian it was 80.7%; in the assay with OVCAR-4 ovarian, 71%; in the assay on SK-OV-3 ovarian, 62.7%; in the assay with IGROV1 ovarian, 3.1% (active); with OVCAR-3 ovarian it was 80.5%. For the same compound, the growth is 80.6% in the assay with HS 578T breast and 85% in the assay with NCI/ADR-RES ovarian.

With `Cc1cc(C(O)(c2ccc(Nc3ccccc3)cc2)c2ccc(Nc3ccc(S(=O)(=O)O)cc3)cc2)ccc1N` (stereo not drawn), the growth in the assay on SK-MEL-2 melanoma was -33.1% (active); with EKVX NSCLC, 9.86% (active); with SN12C renal it was 22.5%; in the assay on UO-31 renal it was 3.47% (active); with TK-10 renal (10 µM unless noted), 7.3% (active); with ACHN renal it was -13.2% (active). In addition, the growth with CAKI-1 renal was 31.7%; in the assay on A498 renal it was 2.33% (active); in the assay on CCRF-CEM leukemia, 2.35% (active); in the assay on MOLT-4 leukemia, 8.2% (active); in the assay on SR leukemia it was 7.14% (active); in the assay with RPMI-8226 leukemia it was -28.8% (active). Also, the growth in the assay on OVCAR-8 ovarian was 6.11% (active); in the assay on OVCAR-5 ovarian it was -65.8% (active); with OVCAR-4 ovarian, -5.82% (active); in the assay on SK-OV-3 ovarian it was 31.3%; in the assay on IGROV1 ovarian it was 5.51% (active); with OVCAR-3 ovarian it was -29.1% (active). Besides, the growth with HS 578T breast was 1.91% (active); in the assay with NCI/ADR-RES ovarian, 18.8%.

In the case of `O=C(O)C(c1ccccc1)C(O)c1ccccc1` (stereo not drawn), the growth in the assay with SK-MEL-2 melanoma was 99.6%; in the assay with EKVX NSCLC, 108%; in the assay with SN12C renal it was 98.2%; in the assay on UO-31 renal it was 94.4%; with TK-10 renal (10 µM unless noted), 108%; with ACHN renal it was 96.6%. Further, the growth with CAKI-1 renal was 100%; in the assay with A498 renal it was 69.8%; with CCRF-CEM leukemia it was 99.8%; in the assay on MOLT-4 leukemia, 87.5%; in the assay with SR leukemia it was 94.6%; in the assay with RPMI-8226 leukemia it was 101%. For the same compound, the growth in the assay with OVCAR-8 ovarian is 99.4%; in the assay on OVCAR-5 ovarian it was 103%; in the assay on OVCAR-4 ovarian, 120%; in the assay on SK-OV-3 ovarian it was 99.9%; with IGROV1 ovarian, 101%; in the assay with OVCAR-3 ovarian, 116%. The growth in the assay with HS 578T breast was 100%; in the assay with NCI/ADR-RES ovarian, 107%.

Consider `C=C1CC/C=C(\C)C(=O)C[C@@H]2[C@@H]1CC2(C)C`, for which the growth in the assay on SK-MEL-2 melanoma was 102%; in the assay with EKVX NSCLC, 104%; in the assay with SN12C renal it was 114%; in the assay with UO-31 renal it was 88.3%; with TK-10 renal (10 µM), 123%; with TK-10 renal (100 µM), -73.6% (active). Further, the growth was 102% in the assay with ACHN renal; 85% in the assay with A498 renal; 69.3% in the assay on CCRF-CEM leukemia; 93.5% in the assay with MOLT-4 leukemia; 95.7% in the assay with SR leukemia; 98.1% with OVCAR-8 ovarian. Further, the growth was 108% in the assay on OVCAR-5 ovarian; 101% in the assay on SK-OV-3 ovarian; 11.4% with IGROV1 ovarian; 96.7% with OVCAR-3 ovarian; 122% in the assay with HS 578T breast; 115% in the assay with NCI/ADR-RES ovarian.

With `NC(=O)c1ccc(N=C(N)N=C(N)N)cc1`, the growth in the assay on SK-MEL-2 melanoma is 121%; with EKVX NSCLC, 73.5%; in the assay on SN12C renal, 110%; in the assay with UO-31 renal it was 78.5%; in the assay with TK-10 renal (10 µM unless noted) it was 77.5%; with ACHN renal it was 112%. Further, the growth in the assay with CAKI-1 renal is 93.4%; with A498 renal it was 106%; with CCRF-CEM leukemia, 99.6%; in the assay on MOLT-4 leukemia, 103%; in the assay on SR leukemia it was 97.4%; in the assay on RPMI-8226 leukemia it was 107%. In addition, the growth in the assay with OVCAR-8 ovarian is 98.8%; with OVCAR-5 ovarian, 97.8%; in the assay on OVCAR-4 ovarian it was 98.2%; in the assay on SK-OV-3 ovarian, 100%; in the assay on IGROV1 ovarian, 102%; in the assay on OVCAR-3 ovarian, 105%. Besides, the growth with HS 578T breast is 99.6%; with NCI/ADR-RES ovarian, 105%.
